Positions count from the first letter of the chain named. The full ranking holds about 16,000 sequences; the median of “ka relative to ugcaugu” is about 0.096, and the highest 2% start at about 0.35. Shown is part of a subset that was picked to be rich in the highest values.
T1: RBFOX1 RRM RbFoxmut (Fox-RRM*) (Homo sapiens, UniProt Q9NWB1 109-208, R118D;E147R;N151S;E152T)
T1 sequence: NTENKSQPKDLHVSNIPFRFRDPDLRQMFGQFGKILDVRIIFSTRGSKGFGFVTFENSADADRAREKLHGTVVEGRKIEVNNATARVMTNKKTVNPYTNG

B1: CCUUAUC (DNA:RNA)
RNA: GGGAGACCGGAAUUCAGAUUGUCCCCUUAUCUUAAAUCCCGUCGUAGCCACCA
DNA 1: CAATCTGAATTCCGGTCTCCC
DNA 2: TGGTGGCTACGACGGGATT
B2: AAAUGUC (DNA:RNA)
RNA: B1 RNA with C25A, C26A, U27A, A29G
DNA 1: CAATCTGAATTCCGGTCTCCC
DNA 2: TGGTGGCTACGACGGGATT
B3: CUAUAGG (DNA:RNA)
RNA: B1 RNA with C26U, U27A, U30G, C31G
DNA 1: CAATCTGAATTCCGGTCTCCC
DNA 2: TGGTGGCTACGACGGGATT
B4: CUGCGUG (DNA:RNA)
RNA: B1 RNA with C26U, U27G, U28C, A29G, C31G
DNA 1: CAATCTGAATTCCGGTCTCCC
DNA 2: TGGTGGCTACGACGGGATT
B5: CCUAGCA (DNA:RNA)
RNA: B1 RNA with U28A, A29G, U30C, C31A
DNA 1: CAATCTGAATTCCGGTCTCCC
DNA 2: TGGTGGCTACGACGGGATT
B6: GUCGUGC (DNA:RNA)
RNA: B1 RNA with C25G, C26U, U27C, U28G, A29U, U30G
DNA 1: CAATCTGAATTCCGGTCTCCC
DNA 2: TGGTGGCTACGACGGGATT
B7: UUGUUGC (DNA:RNA)
RNA: B1 RNA with C25U, C26U, U27G, A29U, U30G
DNA 1: CAATCTGAATTCCGGTCTCCC
DNA 2: TGGTGGCTACGACGGGATT
B8: GUGCUUG (DNA:RNA)
RNA: B1 RNA with C25G, C26U, U27G, U28C, A29U, C31G
DNA 1: CAATCTGAATTCCGGTCTCCC
DNA 2: TGGTGGCTACGACGGGATT
B9: UCCUUGC (DNA:RNA)
RNA: B1 RNA with C25U, U27C, A29U, U30G
DNA 1: CAATCTGAATTCCGGTCTCCC
DNA 2: TGGTGGCTACGACGGGATT
B10: UCCGUGC (DNA:RNA)
RNA: B1 RNA with C25U, U27C, U28G, A29U, U30G
DNA 1: CAATCTGAATTCCGGTCTCCC
DNA 2: TGGTGGCTACGACGGGATT
B11: UUGCUUG (DNA:RNA)
RNA: B1 RNA with C25U, C26U, U27G, U28C, A29U, C31G
DNA 1: CAATCTGAATTCCGGTCTCCC
DNA 2: TGGTGGCTACGACGGGATT
B12: CGGGAUC (DNA:RNA)
RNA: B1 RNA with C26G, U27G, U28G
DNA 1: CAATCTGAATTCCGGTCTCCC
DNA 2: TGGTGGCTACGACGGGATT
B13: CGUCCGU (DNA:RNA)
RNA: B1 RNA with C26G, U28C, A29C, U30G, C31U
DNA 1: CAATCTGAATTCCGGTCTCCC
DNA 2: TGGTGGCTACGACGGGATT
B14: UGAUAUA (DNA:RNA)
RNA: B1 RNA with C25U, C26G, U27A, C31A
DNA 1: CAATCTGAATTCCGGTCTCCC
DNA 2: TGGTGGCTACGACGGGATT
B15: GUCCGGA (DNA:RNA)
RNA: GGGAGACCGGAAUUCAGAUUGUCCGUCCGGAUUAAAUCCCGUCGUAGCCACCA
DNA 1: CAATCTGAATTCCGGTCTCCC
DNA 2: TGGTGGCTACGACGGGATT
B16: GUCCCGU (DNA:RNA)
RNA: B15 RNA with G29C, A31U
DNA 1: CAATCTGAATTCCGGTCTCCC
DNA 2: TGGTGGCTACGACGGGATT
B17: UGAUAUG (DNA:RNA)
RNA: B1 RNA with C25U, C26G, U27A, C31G
DNA 1: CAATCTGAATTCCGGTCTCCC
DNA 2: TGGTGGCTACGACGGGATT
B18: GGAUUGU (DNA:RNA)
RNA: B15 RNA with U26G, C27A, C28U, G29U, A31U
DNA 1: CAATCTGAATTCCGGTCTCCC
DNA 2: TGGTGGCTACGACGGGATT
B19: CACCGGA (DNA:RNA)
RNA: B15 RNA with G25C, U26A
DNA 1: CAATCTGAATTCCGGTCTCCC
DNA 2: TGGTGGCTACGACGGGATT
B20: GUAUCGU (DNA:RNA)
RNA: B15 RNA with C27A, C28U, G29C, A31U
DNA 1: CAATCTGAATTCCGGTCTCCC
DNA 2: TGGTGGCTACGACGGGATT
B21: CGUAUCG (DNA:RNA)
RNA: B1 RNA with C26G, U28A, A29U, U30C, C31G
DNA 1: CAATCTGAATTCCGGTCTCCC
DNA 2: TGGTGGCTACGACGGGATT
B22: CGGAUUG (DNA:RNA)
RNA: B1 RNA with C26G, U27G, U28A, A29U, C31G
DNA 1: CAATCTGAATTCCGGTCTCCC
DNA 2: TGGTGGCTACGACGGGATT
B23: GUAUUGU (DNA:RNA)
RNA: B15 RNA with C27A, C28U, G29U, A31U
DNA 1: CAATCTGAATTCCGGTCTCCC
DNA 2: TGGTGGCTACGACGGGATT
B24: UGAUAUC (DNA:RNA)
RNA: B1 RNA with C25U, C26G, U27A
DNA 1: CAATCTGAATTCCGGTCTCCC
DNA 2: TGGTGGCTACGACGGGATT
B25: AUUCGUU (DNA:RNA)
RNA: B15 RNA with G25A, C27U, G30U, A31U
DNA 1: CAATCTGAATTCCGGTCTCCC
DNA 2: TGGTGGCTACGACGGGATT
B26: UUAGGAG (DNA:RNA)
RNA: B15 RNA with G25U, C27A, C28G, G30A, A31G
DNA 1: CAATCTGAATTCCGGTCTCCC
DNA 2: TGGTGGCTACGACGGGATT
B27: AGGCUCU (DNA:RNA)
RNA: B15 RNA with G25A, U26G, C27G, G29U, G30C, A31U
DNA 1: CAATCTGAATTCCGGTCTCCC
DNA 2: TGGTGGCTACGACGGGATT
B28: CGCGGGG (DNA:RNA)
RNA: B15 RNA with G25C, U26G, C28G, A31G
DNA 1: CAATCTGAATTCCGGTCTCCC
DNA 2: TGGTGGCTACGACGGGATT
B29: UCCAGCA (DNA:RNA)
RNA: B15 RNA with G25U, U26C, C28A, G30C
DNA 1: CAATCTGAATTCCGGTCTCCC
DNA 2: TGGTGGCTACGACGGGATT
B30: GGAUCGG (DNA:RNA)
RNA: B15 RNA with U26G, C27A, C28U, G29C, A31G
DNA 1: CAATCTGAATTCCGGTCTCCC
DNA 2: TGGTGGCTACGACGGGATT
B31: CACCACG (DNA:RNA)
RNA: B1 RNA with C26A, U27C, U28C, U30C, C31G
DNA 1: CAATCTGAATTCCGGTCTCCC
DNA 2: TGGTGGCTACGACGGGATT

Biological target: T1, RBFOX1 RRM RbFoxmut (Fox-RRM*)
Experiment: EMSA; HiTS-Eq, 1 nM pool, 10 min; buffer printed only for the single-RNA assays: 10 mM Tris pH 7.5, 150 mM NaCl, 3.4 mM EDTA, 0.001% NP-40, 30 C
Details: tags: His6 N-terminal (pET28a); label: 5' 32P
Summary of the method: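 Purified wild-type or mutant RbFox RRM at increasing concentrations was equilibrated with 1 nM of 5′-radiolabelled RNA carrying 7 randomized nucleotides for 10 min in 50 µL. Unbound RNA was separated by 8% native PAGE and sequenced. Relative association constants came from read-count changes of each RNA species compared with the control reaction, normalised to the cognate motif.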

Binder	binding signal
B1	0.0522 KA relative to UGCAUGU
B2	0.145 KA relative to UGCAUGU
B3	0.0751 KA relative to UGCAUGU
B4	0.232 KA relative to UGCAUGU
B5	0.119 KA relative to UGCAUGU
B6	0.167 KA relative to UGCAUGU
B7	0.148 KA relative to UGCAUGU
B8	0.511 KA relative to UGCAUGU
B9	0.108 KA relative to UGCAUGU
B10	0.084 KA relative to UGCAUGU
B11	0.503 KA relative to UGCAUGU
B12	0.141 KA relative to UGCAUGU
B13	0.119 KA relative to UGCAUGU
B14	0.0947 KA relative to UGCAUGU
B15	0.0725 KA relative to UGCAUGU
B16	0.11 KA relative to UGCAUGU

Binder	binding signal
B17	0.437 KA relative to UGCAUGU
B18	0.39 KA relative to UGCAUGU
B19	0.0666 KA relative to UGCAUGU
B20	0.461 KA relative to UGCAUGU
B21	0.263 KA relative to UGCAUGU
B22	0.522 KA relative to UGCAUGU
B23	0.309 KA relative to UGCAUGU
B24	0.145 KA relative to UGCAUGU
B25	0.134 KA relative to UGCAUGU
B26	0.129 KA relative to UGCAUGU
B27	0.0577 KA relative to UGCAUGU
B28	0.0735 KA relative to UGCAUGU
B29	0.123 KA relative to UGCAUGU
B30	0.176 KA relative to UGCAUGU
B31	0.125 KA relative to UGCAUGU

From paper PMC9911399, “Two distinct binding modes provide the RNA-binding protein RbFox with extraordinary sequence specificity”
